Compounds without any hit were thinned out: in the full panel of roughly 83,000, 20% have a hit.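 Assay: single dose, 48 h. Readout: percent growth (0 = no net growth; negative = cell death). Active: <10.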
Columns and labels:
Test in all cases: NCI-60 one-dose screen, 48 h (100 = growth as untreated, 0 = no growth, -100 = all killed)
Conditions in all cases: 10 µM unless noted
SR leukemia = system: SR leukemia
RPMI-8226 leukemia = system: RPMI-8226 leukemia
OVCAR-8 ovarian = system: OVCAR-8 ovarian
OVCAR-5 ovarian = system: OVCAR-5 ovarian
OVCAR-4 ovarian = system: OVCAR-4 ovarian
SK-OV-3 ovarian = system: SK-OV-3 ovarian
IGROV1 ovarian = system: IGROV1 ovarian
OVCAR-3 ovarian = system: OVCAR-3 ovarian
HS 578T breast = system: HS 578T breast
NCI/ADR-RES ovarian = system: NCI/ADR-RES ovarian
T-47D breast = system: T-47D breast
BT-549 breast = system: BT-549 breast
MDA-MB-435 melanoma = system: MDA-MB-435 melanoma
SW-620 colon = system: SW-620 colon
MCF7 breast = system: MCF7 breast
HCT-116 colon = system: HCT-116 colon
HCC-2998 colon = system: HCC-2998 colon
KM12 colon = system: KM12 colon

Measured: growth

CC(=O)OC/C(C)=C\CC(C)COC(C)=O (centres undefined)
inactive: SR leukemia 83% | RPMI-8226 leukemia 94.2% | OVCAR-8 ovarian 99.8% | OVCAR-5 ovarian 111% | OVCAR-4 ovarian 105% | SK-OV-3 ovarian 101% | IGROV1 ovarian 106% | OVCAR-3 ovarian 112% | HS 578T breast 100% | NCI/ADR-RES ovarian 104% | T-47D breast 104% | BT-549 breast 102% | MDA-MB-435 melanoma 94.9% | SW-620 colon 97.6% | MCF7 breast 90.2% | HCT-116 colon 95.1% | HCC-2998 colon 103% | KM12 colon 104%

COc1cccc2c1Cc1ccccc1-2
inactive: SR leukemia 121% | RPMI-8226 leukemia 99.8% | OVCAR-8 ovarian 112% | OVCAR-5 ovarian 107% | OVCAR-4 ovarian 98.9% | SK-OV-3 ovarian 115% | IGROV1 ovarian 115% | OVCAR-3 ovarian 112% | HS 578T breast 103% | NCI/ADR-RES ovarian 98.6% | T-47D breast 101% | BT-549 breast 106% | MDA-MB-435 melanoma 103% | MCF7 breast 100% | HCT-116 colon 101% | HCC-2998 colon 98.5% | KM12 colon 104%

OCC(O)COc1ccc(Cl)cc1Cl (centres undefined)
inactive: SR leukemia 101% | RPMI-8226 leukemia 102% | OVCAR-8 ovarian 92.4% | OVCAR-5 ovarian 101% | OVCAR-4 ovarian 101% | SK-OV-3 ovarian 91.7% | IGROV1 ovarian 101% | OVCAR-3 ovarian 110% | HS 578T breast 102% | NCI/ADR-RES ovarian 110% | T-47D breast 81.5% | BT-549 breast 101% | MDA-MB-435 melanoma 103% | MCF7 breast 95.6% | HCT-116 colon 93% | HCC-2998 colon 98.3% | KM12 colon 106%

O=[n+]1ccn([O-])c2ccccc21
inactive: SR leukemia 78.3% | RPMI-8226 leukemia 78.9% | OVCAR-8 ovarian 121% | OVCAR-5 ovarian 93.1% | OVCAR-4 ovarian 106% | SK-OV-3 ovarian 109% | IGROV1 ovarian 106% | OVCAR-3 ovarian 101% | HS 578T breast 89.4% | NCI/ADR-RES ovarian 103% | T-47D breast 92.4% | BT-549 breast 92.5% | MDA-MB-435 melanoma 101% | SW-620 colon 93.9% | MCF7 breast 95.8% | HCT-116 colon 95.7% | HCC-2998 colon 108% | KM12 colon 99%

CCCCNc1ccc(-c2ccc(NCCCC)cc2)cc1
inactive: SR leukemia 44.1% | RPMI-8226 leukemia 61.8% | OVCAR-8 ovarian 82.1% | OVCAR-5 ovarian 90.3% | OVCAR-4 ovarian 63.5% | SK-OV-3 ovarian 94.5% | IGROV1 ovarian 78% | OVCAR-3 ovarian 67.8% | HS 578T breast 84.2% | NCI/ADR-RES ovarian 79.3% | T-47D breast 45.9% | BT-549 breast 31.1% | MDA-MB-435 melanoma 40.8% | SW-620 colon 78.6% | MCF7 breast 34.3% | HCT-116 colon 55.3% | HCC-2998 colon 94.7% | KM12 colon 56.9%

C1=NCCc2ccccc21
inactive: SR leukemia 97% | RPMI-8226 leukemia 99% | OVCAR-8 ovarian 99.1% | OVCAR-5 ovarian 105% | OVCAR-4 ovarian 98.7% | SK-OV-3 ovarian 93% | IGROV1 ovarian 105% | OVCAR-3 ovarian 100% | HS 578T breast 83.8% | NCI/ADR-RES ovarian 106% | T-47D breast 86% | BT-549 breast 106% | MDA-MB-435 melanoma 111% | MCF7 breast 90.3% | HCT-116 colon 89.7% | HCC-2998 colon 112% | KM12 colon 110%

C=CCc1cc(OC)c(OC)c(OC)c1
inactive: SR leukemia 107% | RPMI-8226 leukemia 110% | OVCAR-8 ovarian 102% | OVCAR-5 ovarian 99.2% | OVCAR-4 ovarian 112% | SK-OV-3 ovarian 114% | IGROV1 ovarian 110% | OVCAR-3 ovarian 93.1% | HS 578T breast 103% | NCI/ADR-RES ovarian 105% | T-47D breast 108% | BT-549 breast 96.1% | MDA-MB-435 melanoma 108% | SW-620 colon 91.8% | MCF7 breast 113% | HCT-116 colon 99.1% | HCC-2998 colon 100% | KM12 colon 88.7%

CC(C)N(CCCC#N)C(C)C
inactive: SR leukemia 108% | RPMI-8226 leukemia 98.2% | OVCAR-8 ovarian 92.8% | OVCAR-5 ovarian 96.7% | OVCAR-4 ovarian 88.7% | SK-OV-3 ovarian 110% | IGROV1 ovarian 103% | OVCAR-3 ovarian 108% | HS 578T breast 86.7% | NCI/ADR-RES ovarian 121% | T-47D breast 94.2% | BT-549 breast 112% | MDA-MB-435 melanoma 103% | SW-620 colon 99.2% | MCF7 breast 83.7% | HCT-116 colon 98.8% | HCC-2998 colon 106% | KM12 colon 105%

COc1cc(OC)c(NC(=O)C(Sc2nc(C)cc(C)c2C#N)c2ccccc2)cc1Cl (centres undefined)
inactive: SR leukemia 98.4% | RPMI-8226 leukemia 119% | OVCAR-8 ovarian 88.6% | OVCAR-5 ovarian 106% | OVCAR-4 ovarian 105% | SK-OV-3 ovarian 85.3% | IGROV1 ovarian 93.4% | OVCAR-3 ovarian 113% | HS 578T breast 86.7% | NCI/ADR-RES ovarian 96.9% | T-47D breast 95.9% | BT-549 breast 81.7% | MDA-MB-435 melanoma 105% | SW-620 colon 107% | MCF7 breast 95.5% | HCT-116 colon 86.7% | HCC-2998 colon 111% | KM12 colon 96.4%

CCOC(=O)/C(C)=C\c1ccc(OC)c(OC)c1
inactive: SR leukemia 86.5% | RPMI-8226 leukemia 103% | OVCAR-8 ovarian 101% | OVCAR-5 ovarian 99.3% | OVCAR-4 ovarian 101% | SK-OV-3 ovarian 103% | IGROV1 ovarian 105% | OVCAR-3 ovarian 103% | HS 578T breast 108% | NCI/ADR-RES ovarian 100% | T-47D breast 90.2% | BT-549 breast 89% | MDA-MB-435 melanoma 102% | SW-620 colon 106% | MCF7 breast 101% | HCT-116 colon 94.2% | HCC-2998 colon 103% | KM12 colon 102%

O=C(O)c1c[nH]c2ccccc2c1=O
inactive: SR leukemia 99.9% | RPMI-8226 leukemia 97.8% | OVCAR-8 ovarian 108% | OVCAR-5 ovarian 93.9% | OVCAR-4 ovarian 93.4% | SK-OV-3 ovarian 92.3% | IGROV1 ovarian 99.2% | OVCAR-3 ovarian 107% | HS 578T breast 112% | NCI/ADR-RES ovarian 104% | T-47D breast 89.5% | BT-549 breast 101% | MDA-MB-435 melanoma 107% | SW-620 colon 108% | MCF7 breast 93.9% | HCT-116 colon 95% | HCC-2998 colon 102% | KM12 colon 100%

O=S(=O)(O)c1cccnc1
inactive: SR leukemia 100% | RPMI-8226 leukemia 66.4% | OVCAR-8 ovarian 104% | OVCAR-5 ovarian 119% | OVCAR-4 ovarian 114% | SK-OV-3 ovarian 103% | IGROV1 ovarian 132% | OVCAR-3 ovarian 111% | HS 578T breast 110% | NCI/ADR-RES ovarian 128% | T-47D breast 106% | BT-549 breast 111% | MDA-MB-435 melanoma 102% | SW-620 colon 98.9% | MCF7 breast 99.9% | HCT-116 colon 126% | HCC-2998 colon 153% | KM12 colon 101%

Cc1ccc(S(=O)(=O)NC(=O)NCCSSCCNC(=O)NS(=O)(=O)c2ccc(C)cc2)cc1
inactive: SR leukemia 107% | RPMI-8226 leukemia 99.8% | OVCAR-8 ovarian 106% | OVCAR-5 ovarian 93.6% | OVCAR-4 ovarian 112% | SK-OV-3 ovarian 116% | IGROV1 ovarian 101% | OVCAR-3 ovarian 109% | HS 578T breast 97.5% | NCI/ADR-RES ovarian 111% | T-47D breast 105% | BT-549 breast 125% | MDA-MB-435 melanoma 101% | MCF7 breast 103% | HCT-116 colon 113% | HCC-2998 colon 108% | KM12 colon 113%

CC(=O)C[n+]1ccc(C)cc1Sc1ccccc1C
inactive: SR leukemia 130% | RPMI-8226 leukemia 98.6% | OVCAR-8 ovarian 88.7% | OVCAR-5 ovarian 90% | OVCAR-4 ovarian 100% | SK-OV-3 ovarian 108% | IGROV1 ovarian 120% | OVCAR-3 ovarian 102% | HS 578T breast 95.7% | NCI/ADR-RES ovarian 101% | T-47D breast 82.2% | BT-549 breast 90% | MDA-MB-435 melanoma 101% | SW-620 colon 100% | MCF7 breast 90.3% | HCT-116 colon 92.9% | HCC-2998 colon 108% | KM12 colon 94.1%

CS(=O)CC(=N\O)/C(CS(C)=O)=N\O (centres undefined)
inactive: SR leukemia 99.8% | RPMI-8226 leukemia 100% | OVCAR-8 ovarian 95.5% | OVCAR-5 ovarian 103% | OVCAR-4 ovarian 103% | SK-OV-3 ovarian 103% | IGROV1 ovarian 109% | OVCAR-3 ovarian 108% | HS 578T breast 106% | NCI/ADR-RES ovarian 108% | T-47D breast 108% | BT-549 breast 106% | MDA-MB-435 melanoma 106% | SW-620 colon 101% | MCF7 breast 90.7% | HCT-116 colon 102% | HCC-2998 colon 105% | KM12 colon 102%

Cn1/c(=N\N=C\c2ccccc2OCCO)sc2ccccc21
inactive: SR leukemia 89% | RPMI-8226 leukemia 81% | OVCAR-8 ovarian 100% | OVCAR-5 ovarian 104% | OVCAR-4 ovarian 106% | SK-OV-3 ovarian 104% | IGROV1 ovarian 70.2% | OVCAR-3 ovarian 95.2% | HS 578T breast 99.8% | NCI/ADR-RES ovarian 109% | T-47D breast 79.3% | BT-549 breast 102% | MDA-MB-435 melanoma 107% | SW-620 colon 109% | MCF7 breast 76.9% | HCT-116 colon 98.8% | HCC-2998 colon 110% | KM12 colon 92.2%

COC(=O)C1(CC(C)=O)NC(=S)NC(=O)C1C#N (centres undefined)
inactive: SR leukemia 99.1% | RPMI-8226 leukemia 114% | OVCAR-8 ovarian 112% | OVCAR-5 ovarian 107% | OVCAR-4 ovarian 117% | SK-OV-3 ovarian 117% | IGROV1 ovarian 111% | OVCAR-3 ovarian 122% | HS 578T breast 96.1% | NCI/ADR-RES ovarian 103% | T-47D breast 108% | BT-549 breast 108% | MDA-MB-435 melanoma 114% | MCF7 breast 97.5% | HCT-116 colon 106% | HCC-2998 colon 109% | KM12 colon 106%

O=C(Nc1c(Cl)cc(Cl)cc1Cl)ON=C1CCCCC1
inactive: SR leukemia 98.4% | RPMI-8226 leukemia 105% | OVCAR-8 ovarian 104% | OVCAR-5 ovarian 96.4% | OVCAR-4 ovarian 108% | SK-OV-3 ovarian 114% | IGROV1 ovarian 109% | OVCAR-3 ovarian 105% | HS 578T breast 99.3% | NCI/ADR-RES ovarian 109% | T-47D breast 98.6% | BT-549 breast 113% | MDA-MB-435 melanoma 107% | SW-620 colon 114% | MCF7 breast 102% | HCT-116 colon 107% | HCC-2998 colon 117% | KM12 colon 96.5%
